Measurements taken from the supplement of paper PMC10811239.

These compounds were tested on LEGO organoid PTN (PTEN-/-; TP53-/-; NF1-/-) (assay: bioluminescence (viable cell) signal fold change after vs before treatment, normalised to DMSO (ratio); higher = more tumour cell growth / less inhibition). Details: 10 µM; treatment time 6 days.
Protocol: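 Luc2-labelled iPSC-derived glioblastoma-like organoids (LEGOs, genotypes PT = PTEN-/-;TP53-/-, PTCC = plus CDKN2A/B-/-, PTN = plus NF1-/-) were treated with 10 uM drug for 6 days (applied every other day) at 37 C. Bioluminescence imaging was done before treatment and 2 days after the last dose. BLI signals were normalised to the DMSO control on the same day and then to the pre-treatment signal (N=3).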

Question: `CNC(=O)c1cc(Oc2ccc(NC(=O)Nc3ccc(Cl)c(C(F)(F)F)c3)cc2)ccn1` [Sorafenib] was tested. Which bioluminescence did it give?
Answer: 0.285

Question: For `C[C@H]1COc2c(N3CCN(C)CC3)c(F)cc3c(=O)c(C(=O)O)cn1c23` [Levofloxacin], which bioluminescence is on record?
Answer: 0.861

Question: `CCCCCCCCCCC[C@@H](C[C@@H]1OC(=O)[C@H]1CCCCCC)OC(=O)[C@H](CC(C)C)NC=O` [Orlistat] was tested. Which bioluminescence did it give?
Answer: 1.32

Question: Which bioluminescence does the source give for `CC(=O)Nc1ccc(O)cc1` [Acetaminophen] here?
Answer: 0.918

Question: Which bioluminescence does the source give for `Clc1ccc2c(c1)C(N1CCNCC1)=Nc1ccccc1O2` [Amoxapine] here?
Answer: 0.981
